Measurements reported in PMC5700166.
Numbering of substitutions follows the chain as printed.

How the values were obtained:
Test in all cases: protein-binding microarray (PBM); PBM: ~300 nM protein, 6 mM HEPES pH 7.8, 80 mM KCl, 0.5 mM EDTA, 0.5 mM EGTA, 6% glycerol, 35 ng/ul poly-dIdC, 1% milk, 1 h, room temperature; Ap Aiptasia and Nv Nematostella (sea anemones) / Co Capsaspora / Aq Amphimedon (sponge) / Dm Drosophila / Hu human; RHD is the Rel homology domain; high values mean tight binding
Details in all cases: dsDNA, one strand shown
GST-Ap-NF-kB RHD = target: T1, GST-Ap-NF-kB RHD (Exaiptasia pallida (Aiptasia), UniProt A0A913YAJ5 2-422)
T1 sequence: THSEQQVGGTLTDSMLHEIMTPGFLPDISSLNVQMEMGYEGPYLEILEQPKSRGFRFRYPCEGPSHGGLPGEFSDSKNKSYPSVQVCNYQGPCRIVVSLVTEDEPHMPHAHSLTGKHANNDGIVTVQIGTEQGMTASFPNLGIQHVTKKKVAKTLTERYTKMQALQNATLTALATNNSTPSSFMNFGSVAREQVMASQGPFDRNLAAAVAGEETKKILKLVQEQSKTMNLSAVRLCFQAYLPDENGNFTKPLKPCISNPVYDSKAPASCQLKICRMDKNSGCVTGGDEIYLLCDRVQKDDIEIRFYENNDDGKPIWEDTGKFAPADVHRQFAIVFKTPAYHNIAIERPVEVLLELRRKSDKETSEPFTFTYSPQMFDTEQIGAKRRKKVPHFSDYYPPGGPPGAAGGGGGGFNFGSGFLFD

[1] = target: T2, GST-Nv-NF-kB (Cys allele) (Nematostella vectensis, UniProt E5G601 2-411)
T2 sequence: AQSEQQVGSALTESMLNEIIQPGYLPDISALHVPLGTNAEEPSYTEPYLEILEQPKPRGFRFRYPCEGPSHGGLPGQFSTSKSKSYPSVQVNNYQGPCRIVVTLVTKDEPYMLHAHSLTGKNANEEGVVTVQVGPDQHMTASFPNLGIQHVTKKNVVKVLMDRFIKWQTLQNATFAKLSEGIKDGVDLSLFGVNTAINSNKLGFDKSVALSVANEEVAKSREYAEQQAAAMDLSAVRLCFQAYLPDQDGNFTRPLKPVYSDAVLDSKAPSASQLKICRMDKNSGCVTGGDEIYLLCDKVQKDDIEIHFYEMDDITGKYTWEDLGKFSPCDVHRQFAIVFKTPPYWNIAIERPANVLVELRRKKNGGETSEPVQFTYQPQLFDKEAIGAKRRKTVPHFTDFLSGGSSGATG

[2] = target: T3, GST-Nv-NF-kB (Ser allele) (Nematostella vectensis, UniProt A7UNT2 2-411)
T3 sequence: T2 sequence with Q21R, C66S, S207N, E215Q, V217A, E225K, A268E, D399E

GST-Co-NF-kB = target: T4, GST-Co-NF-kB (Capsaspora owczarzaki, UniProt F1ARL5 200-546)
T4 sequence: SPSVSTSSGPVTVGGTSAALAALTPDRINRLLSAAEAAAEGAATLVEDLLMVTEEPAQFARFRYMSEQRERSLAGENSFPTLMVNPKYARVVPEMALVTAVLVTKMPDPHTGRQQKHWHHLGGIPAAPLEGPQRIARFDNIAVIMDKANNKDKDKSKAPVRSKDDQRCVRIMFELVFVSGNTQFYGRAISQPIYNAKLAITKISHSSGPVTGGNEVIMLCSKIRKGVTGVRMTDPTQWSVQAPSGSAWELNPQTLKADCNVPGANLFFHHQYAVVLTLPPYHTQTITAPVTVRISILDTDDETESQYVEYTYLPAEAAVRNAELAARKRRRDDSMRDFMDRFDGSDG

GST-Dm-Relish = target: T5, GST-Dm-Relish (Drosophila melanogaster, UniProt Q94527 99-473)
T5 sequence: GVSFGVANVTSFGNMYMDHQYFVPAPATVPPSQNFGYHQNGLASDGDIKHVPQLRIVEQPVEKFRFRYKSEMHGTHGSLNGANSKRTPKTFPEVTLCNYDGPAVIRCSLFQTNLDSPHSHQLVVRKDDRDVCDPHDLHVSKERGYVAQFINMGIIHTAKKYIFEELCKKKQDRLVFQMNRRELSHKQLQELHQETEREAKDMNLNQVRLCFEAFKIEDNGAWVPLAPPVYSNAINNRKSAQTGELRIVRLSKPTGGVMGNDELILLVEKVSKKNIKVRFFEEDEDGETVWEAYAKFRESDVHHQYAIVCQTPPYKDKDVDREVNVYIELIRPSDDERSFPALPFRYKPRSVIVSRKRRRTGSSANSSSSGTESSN

GST-Aq-NF-kB = target: T6, GST-Aq-NF-kB (Amphimedon queenslandica, UniProt A9Y5G7 2-389)
T6 sequence: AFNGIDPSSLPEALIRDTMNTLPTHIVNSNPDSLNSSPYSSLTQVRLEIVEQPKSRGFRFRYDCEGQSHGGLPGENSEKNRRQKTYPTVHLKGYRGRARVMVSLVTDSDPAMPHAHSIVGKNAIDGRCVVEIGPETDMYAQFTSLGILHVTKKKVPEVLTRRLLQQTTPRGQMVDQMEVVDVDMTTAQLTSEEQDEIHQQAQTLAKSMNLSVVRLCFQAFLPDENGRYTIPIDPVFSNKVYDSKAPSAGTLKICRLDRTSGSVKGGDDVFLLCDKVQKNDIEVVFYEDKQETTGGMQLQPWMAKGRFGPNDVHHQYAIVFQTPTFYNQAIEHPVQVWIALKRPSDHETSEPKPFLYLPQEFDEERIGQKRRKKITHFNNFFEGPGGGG

GST-Hu-p50 = GST-Hu-p50 (Homo sapiens, UniProt P19838 7-356)
Sequence of GST-Hu-p50 (P19838 7-356): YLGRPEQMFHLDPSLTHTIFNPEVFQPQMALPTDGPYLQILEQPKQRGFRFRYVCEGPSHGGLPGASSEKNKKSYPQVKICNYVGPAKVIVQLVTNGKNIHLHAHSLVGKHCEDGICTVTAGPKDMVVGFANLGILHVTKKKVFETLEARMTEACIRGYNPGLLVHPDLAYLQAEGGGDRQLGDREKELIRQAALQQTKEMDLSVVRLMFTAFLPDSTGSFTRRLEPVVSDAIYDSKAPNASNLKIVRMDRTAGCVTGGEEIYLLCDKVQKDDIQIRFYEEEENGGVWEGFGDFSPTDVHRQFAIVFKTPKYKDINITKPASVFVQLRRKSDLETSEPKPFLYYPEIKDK

| Sequence | binding signal (GST-Ap-NF-kB RHD) [z-score] | binding signal [1] [z-score] | binding signal [2] [z-score] | binding signal (GST-Co-NF-kB) [z-score] | binding signal (GST-Dm-Relish) [z-score] | binding signal (GST-Aq-NF-kB) [z-score] | binding signal (GST-Hu-p50) [z-score] |
| --- | --- | --- | --- | --- | --- | --- | --- |
| CCGATTAACATCACGAATCCCCCTGATGTTAATCGGGTCTTGATTCGCTTGACGCTGCTG | 8.06 | 6.45 | 7.96 | 5.16 | 6.03 | 5.26 | 6.72 |
| CCGATTAACATCAGGGGGGAAACTGATGTTAATCGGGTCTTGATTCGCTTGACGCTGCTG | 7.64 | 7.15 | 8.2 | 11.1 | 5.47 | 5.87 | 6.97 |
| CCGATTAACATCAGGGATTTTACTGATGTTAATCGGGTCTTGATTCGCTTGACGCTGCTG | 3.97 | 3.99 | 2.96 | 2.36 | 7.1 | 5.29 | 3.96 |
| CCGATTAACATCAGGGGATGAATTGATGTTAATCGGGTCTTGATTCGCTTGACGCTGCTG | 3.07 | 4.37 | 5.12 | 4.99 | 2.75 | 3.44 | 3.88 |
| CCGATTAACATCAGGGGGCGGGATGATGTTAATCGGGTCTTGATTCGCTTGACGCTGCTG | 3.64 | 4 | 3.53 | 2.28 | 3.49 | 4.03 | 4.21 |
| CCGATTAACATCAGGATAACCCCTGATGTTAATCGGGTCTTGATTCGCTTGACGCTGCTG | 4.52 | 3.22 | 1.82 | 1.72 | 2.74 | 5.12 | 3.08 |
| CCGATTAACATCAATAACCCCCATGATGTTAATCGGGTCTTGATTCGCTTGACGCTGCTG | 5.5 | 4.47 | 4.38 | 2.27 | 5.69 | 4.84 | 5.31 |
| CCGATTAACATCAAGCACCCCCCTGATGTTAATCGGGTCTTGATTCGCTTGACGCTGCTG | 5 | 3.3 | 3.81 | 3.39 | 4.97 | 4.27 | 4.29 |
| CCGATTAACATCAGGGAAATCCCTGATGTTAATCGGGTCTTGATTCGCTTGACGCTGCTG | 9.75 | 11.4 | 9.68 | 4.02 | 10.3 | 10.9 | 7.17 |
| CCGATTAACATCAGGAAAACCCCTGATGTTAATCGGGTCTTGATTCGCTTGACGCTGCTG | 8.2 | 8.89 | 6.66 | 2.41 | 8.77 | 9.24 | 7.4 |
| CCGATTAACATCAGGGGGAAGACTGATGTTAATCGGGTCTTGATTCGCTTGACGCTGCTG | 5.87 | 6.01 | 6.96 | 8.23 | 4.92 | 5.25 | 6.29 |
| CCGATTAACATCAGGAATTTCCCTGATGTTAATCGGGTCTTGATTCGCTTGACGCTGCTG | 6.77 | 10.1 | 6.94 | 4.93 | 5.72 | 10.8 | 6.03 |
